Assay outcomes (PubChem BioAssay)
This is a sample that favours compounds with a hit; in the whole collection about 3.4% have one here.
PNC assembly inh: blocks assembly of the perinucleolar compartment; PC3M PTB-GFP, PNC prevalence imaging, 16 h; stronger effect = lower value; activity change (PNC), negative = inhibition, % at 10 µM; 140,000 tested, 3.1% active; AID 2417;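 active = readout at or below -70, meaning at least 70% loss of cells showing the perinucleolar compartment, a nuclear body marking cancer cells; inconclusive = readout between -30 and a set limit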;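 also: plate controls were DMSO wells for no effect and camptothecin positive control wells for full effect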
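PC3M cells stably expressing PTB-GFP, 750–1000 cells/well, treated 16 h at 37 °C with compound (23 nl of library stock), in duplicate. After paraformaldehyde fixation and Hoechst stain, imaged at 20x; PNC prevalence scored by image analysis.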
IMPase Li cell: cell-permeable IMPase inhibitors with lithium potentiation; 210,000 tested, 0.35% active; Potency, µM (titrated, usually from 59.4 µM), for the others: top-dose activity, negative = IMPase inhibition, most hits filed as inhibitors; CHO-M1 cells, IP1 TR-FRET (IP-One), carbachol + lithium; AID 1457;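 also: IP1 builds up when IMPase is blocked and the TR-FRET signal falls; potency is read from the fitted curve at half-maximal effect; plate controls were basal vehicle for no effect and high inhibitor control for full effect; nearly all actives have a fitted effect of over 50% in size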
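Test compounds were applied to CHO-M1 cells previously cultured for 16–30 h at 2000 per well. A small lithium amount accompanied them; after 30 min at 37C, IP1 was quantified by TR-FRET.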
HttQ103 aggreg: inhibitors of mutant huntingtin aggregate formation in PC12 cells | PC12 HttQ103-GFP aggregates, Acumen cytometry, 40 h | AID 1688 | Potency, µM (highest dose often 46.1 µM), inactives show at the top dose activity change, negative = inhibition, usual class: inhibitors | 220,000 tested, 1.1% active; also: potency is read from the fitted curve at half-maximal effect; % is scaled to controls: 0 for no effect and ±100 for the full control effect; nearly all actives have a fitted effect of over 60% in size
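Aggregates are detected as GFP objects 1–25 µm with signal 6 STDEV over background in lysates of induced PC12 cells. These carry Huntingtin exon 1 with 103 glutamines fused to GFP under an ecdysone promoter; compounds titrated.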
IMPase inh: IMPase inhibition in cells; P97697; CHO-M1 cells, IP1 accumulation, HTRF TR-FRET ratio; inhibition (IP1 accumulation), % at 46.1 µM; 120,000 tested, under 10 active; active = well fitted curve in the direction sought with a large enough effect in the signal ratio, not every such curve was filed as active; inconclusive = small, poorly fitted or top-dose-only effect, or a change in a side signal; inactive = no such curve, though single readings can be large or run the other way; the % refers to the signal ratio;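 also: cells stimulated with carbachol in lithium chloride buffer; plate controls were DMSO basal wells for no effect and reference inhibitor wells for full effect; higher means more IMPase inhibition seen as more IP1 and lower FRET ratio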
Target sequence (P97697 whole entry, looked up): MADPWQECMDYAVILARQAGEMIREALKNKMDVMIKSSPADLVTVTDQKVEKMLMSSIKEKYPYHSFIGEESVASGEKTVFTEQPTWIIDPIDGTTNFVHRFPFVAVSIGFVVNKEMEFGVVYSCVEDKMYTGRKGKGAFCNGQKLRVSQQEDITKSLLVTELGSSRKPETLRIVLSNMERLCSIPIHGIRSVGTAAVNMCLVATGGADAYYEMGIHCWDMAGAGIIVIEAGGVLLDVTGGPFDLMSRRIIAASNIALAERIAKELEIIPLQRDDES
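CHO-M1, 2000 cells/well, cultured 16–30 h; cpd up to 46 uM; carbachol (50 uM solution, stimulation buffer w/ 50 mM LiCl, pH 7.4), 30 min 37C; IP-One TR-FRET, 10 min RT; Ex 320/Em 665, 620; Hill-fit AC50.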
NPSR antagonist: neuropeptide S receptor (human) antagonism, cAMP | CHO-NPSR cells, cAMP TR-FRET, antagonist mode | Potency, µM (series often up to 38.3 µM), without a hit: at the highest dose activity change, negative = inhibition, actives largely listed as inhibitors | 220,000 tested, 1% active; also: potency is read from the fitted curve at half-maximal effect; % is scaled to controls: 0 for no effect and ±100 for the full control effect; nearly all actives have a fitted effect of over 50% in size
Target sequence (Q6W5P4 whole entry, looked up): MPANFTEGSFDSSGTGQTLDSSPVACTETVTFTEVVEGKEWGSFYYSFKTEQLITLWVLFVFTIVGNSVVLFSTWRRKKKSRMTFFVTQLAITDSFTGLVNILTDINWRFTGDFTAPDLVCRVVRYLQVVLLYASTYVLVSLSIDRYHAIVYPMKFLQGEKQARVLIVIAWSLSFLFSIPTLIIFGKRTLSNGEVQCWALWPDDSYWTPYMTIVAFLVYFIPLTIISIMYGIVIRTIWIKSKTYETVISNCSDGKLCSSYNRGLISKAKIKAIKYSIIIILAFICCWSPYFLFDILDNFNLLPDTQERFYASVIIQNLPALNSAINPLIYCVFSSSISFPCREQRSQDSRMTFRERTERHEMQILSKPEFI
HTT cytoprotect: cytoprotection in Huntington HTT-Q103 PC12 cell model; PC12 HTT-Q103 induced, cytoprotection, ATP luminescence, 40 h; Potency, µM (doses to about 56.4 µM), for the others: cytoprotection (ATP increase), usual class: activators; 230,000 tested, 0.14% active; AID 1471; also: potency is read from the fitted curve at half-maximal effect; % of control where 0% means no effect; nearly all actives have a fitted effect of over 45% in size
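Huntington model: PC12 line, ecdysone-inducible HTTQ103 exon1–GFP, tebufenozide 100 nM. Test articles in a dose series. Endpoint luminescence from cellular ATP.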
The depositor's hits bear a star; ! = repeats disagree; [ ] = remark or other dose. Unless noted, calls follow the shape of the dose curve; as a rule, active = well fitted curve in the direction sought with a large enough effect; inconclusive = small, poorly fitted or top-dose-only effect, or another doubt; inactive = no such curve, though single readings can be large; an effect the other way counts as inactive or inconclusive.

Screening CCOc1ccc(NC(=O)Cn2nnc(-c3ccccc3NC(=O)CC)n2)cc1 returned PNC assembly inh -84*, IMPase Li cell 9%[38.3 µM], HttQ103 aggreg -3%, IMPase inh 7, NPSR antagonist -29%[46.1 µM] and HTT cytoprotect 3%.
For O=C(N/N=C/c1ccsc1)c1cc(-c2ccncc2)nc2ccccc12 the results were PNC assembly inh -114*, IMPase Li cell -8%, HttQ103 aggreg -23% and NPSR antagonist 15%.
`CCOCc1nnc(NC(=O)CSCc2ccccc2)s1` gave PNC assembly inh -18, IMPase Li cell 2%[38.3 µM], HttQ103 aggreg -2%[9.22 µM], IMPase inh 2, NPSR antagonist 5%[46.1 µM] and HTT cytoprotect 10%.
`CC(NC(=O)CSc1nnc(-c2cccc(S(=O)(=O)N3CCCCC3)c2)o1)C12CC3CC(CC(C3)C1)C2` (stereo not drawn) gave PNC assembly inh 13, IMPase Li cell -4%[38.3 µM], HttQ103 aggreg inconclusive, IMPase inh 5, NPSR antagonist 10µM* and HTT cytoprotect -43%.
`COCCCn1c2nc3ccccc3nc2c2c(=O)n(-c3ccccc3OC)cnc21` gave PNC assembly inh 16, IMPase Li cell 25%[38.3 µM], HttQ103 aggreg -7%, IMPase inh -4, NPSR antagonist -17%[46.1 µM] and HTT cytoprotect -19%[0.074 µM].
`CN(C)c1ccc(C2CC(=O)C=C(Nc3ccccc3N)C2)cc1` (stereo not drawn) gave HttQ103 aggreg 19%[9.22 µM], NPSR antagonist 2% and HTT cytoprotect 3%[10 µM].
For CN1CCN(c2ncc3nc(-c4ccc(Cl)cc4)c(=O)n(CCC#N)c3n2)CC1 the results were IMPase Li cell 8% and HTT cytoprotect -5%.
Cc1nc2ccccn2c1C(=O)N/N=C/c1cc(C)n(-c2ccc(Cl)cc2)c1C was read as PNC assembly inh -100*, IMPase Li cell 17%, HttQ103 aggreg -5%, IMPase inh 9, NPSR antagonist inconclusive and HTT cytoprotect 33%[10 µM].
For Cc1cc(C)cc(NC(=O)CCNS(=O)(=O)c2ccc3c(c2)oc(=O)n3C)c1 the results were PNC assembly inh -100*, IMPase Li cell 9%, HttQ103 aggreg -8%, IMPase inh -8, NPSR antagonist -2%[46.1 µM] and HTT cytoprotect 15%[10 µM].
Screening CC1Cc2ccccc2N1C(=O)COC(=O)c1c2c(nc3ccccc13)CCCCC2 (stereo not drawn) returned PNC assembly inh inconclusive, IMPase Li cell 14%, HttQ103 aggreg inconclusive, NPSR antagonist -47% and HTT cytoprotect 13%[10 µM].
`COC(=O)c1ccc(C(NC(=O)OCc2ccccc2)/C(C)=C/[C@@H](C)C(=O)NCc2cccnc2)cc1` (stereo partly drawn) gave IMPase Li cell 2% and HTT cytoprotect 1%.
`Cc1cc(NC(=O)CSc2nc3c(sc4ccccc43)c(=O)n2CCCN2CCOCC2)n[nH]1` gave PNC assembly inh -83*, IMPase Li cell inconclusive, HttQ103 aggreg inconclusive, IMPase inh -3, NPSR antagonist -11%[46.1 µM] and HTT cytoprotect -1%[10 µM].
Screening CCOC(=O)N1CCC(Nc2ncnc3c2cnn3-c2ccc(C)cc2C)CC1 returned PNC assembly inh -21, IMPase Li cell 28%[38.3 µM], HttQ103 aggreg 13µM*, IMPase inh 7, NPSR antagonist -20%[46.1 µM] and HTT cytoprotect -11%.
For N#CCCn1c(=O)c(-c2ccc(F)cc2)nc2cnc(N3CCOCC3)nc21 the results were IMPase Li cell -12% and HTT cytoprotect 9%.
`O=C(/C=C/c1ccco1)NC(=S)Nc1cccc(-c2nc3ccccc3o2)c1` gave PNC assembly inh 31, IMPase Li cell 7%[38.3 µM], HttQ103 aggreg inconclusive, IMPase inh 1, NPSR antagonist 1.6µM* and HTT cytoprotect -77%.
Screening CC1CC(C)CN(S(=O)(=O)c2ccc(C(=O)NCCCn3ccnc3)cc2)C1 (stereo not drawn) returned PNC assembly inh inconclusive, IMPase Li cell 12%[38.3 µM], HttQ103 aggreg 7.9µM*, IMPase inh 5, NPSR antagonist -18%[46.1 µM] and HTT cytoprotect -125%.
O=C(/C=C/c1ccccc1)NCCSCc1ccccc1Cl was read as PNC assembly inh -91*, IMPase Li cell 22%, HttQ103 aggreg -17%, IMPase inh -2, NPSR antagonist -17%[46.1 µM] and HTT cytoprotect 3%[10 µM].
For COc1cc(S(=O)(=O)N2CCCCC2)ccc1NC(=O)c1ccccc1Cl the results were PNC assembly inh -100*, IMPase Li cell 7%, HttQ103 aggreg -8%, IMPase inh 17, NPSR antagonist -18%[46.1 µM] and HTT cytoprotect -16%[10 µM].
CC(=O)N(OCc1ccccc1)[C@@H]1c2cc(C#N)ccc2OC(C)(C)[C@H]1O was read as IMPase Li cell -6% and HTT cytoprotect -188%.
For Cc1ccccc1CN1CCN(CC2CC3C=CC2C3)CC1 (stereo not drawn) the results were PNC assembly inh 45, IMPase Li cell 50%[38.3 µM], HttQ103 aggreg -4%, IMPase inh 8, NPSR antagonist -6%[46.1 µM] and HTT cytoprotect -17%.
Cc1ccsc1C(C(=O)NC(C)(C)C)N(C(=O)c1csnn1)c1ccccc1 (stereo not drawn) was read as IMPase Li cell 2%, HttQ103 aggreg 0%, NPSR antagonist 3% and HTT cytoprotect 4%.
For CCOc1ccc(/C(O)=C2\C(=O)C(=O)N(c3cc(C)on3)C2c2ccccc2OC)cc1 (stereo not drawn) the results were PNC assembly inh inconclusive, IMPase Li cell 5µM*, HttQ103 aggreg -4%, IMPase inh inconclusive, NPSR antagonist 13%[46.1 µM] and HTT cytoprotect -10%[10 µM].
For COC(=O)CCC(C)C1CCC2C3C(O)C[C@@H]4CC(O)CC[C@@]4(C)C3CC(O)[C@]12C (stereo partly drawn) the results were IMPase Li cell -4%.
Cc1oc2c(c1C(=O)c1ccc(Cl)cc1)C(=O)C(=O)c1ccccc1-2 was read as PNC assembly inh 95, IMPase Li cell 43%[38.3 µM], HttQ103 aggreg inconclusive, IMPase inh 21, NPSR antagonist inconclusive and HTT cytoprotect -109%.
Screening CCCNC(=O)N(C)c1nncnc1C(=O)NC returned PNC assembly inh -100*, IMPase Li cell -5%[38.3 µM], HttQ103 aggreg -9%, IMPase inh -1, NPSR antagonist -5%[46.1 µM] and HTT cytoprotect -1%.
Screening Cc1ccc(S(=O)(=O)NCCCC(=O)C=[N+]=[N-])cc1 returned PNC assembly inh -109*, IMPase Li cell 2%[38.3 µM], HttQ103 aggreg -1%[9.22 µM], IMPase inh 2, NPSR antagonist -2%[46.1 µM] and HTT cytoprotect -15%[0.074 µM].
`CCOc1ccc(C(C)NC(=S)NC2CCCCC2)cc1OCC` (stereo not drawn) gave IMPase Li cell 1%, HttQ103 aggreg inconclusive, NPSR antagonist -14% and HTT cytoprotect -7%.
For Cc1nn(-c2ccccc2)c2sc(C(=O)C(C#N)c3ccccn3)cc12 (stereo not drawn) the results were PNC assembly inh inconclusive, IMPase Li cell -7%[38.3 µM], HttQ103 aggreg -23%, IMPase inh 0, NPSR antagonist -17%[46.1 µM] and HTT cytoprotect -22%.
For N#CCC(=O)Nc1ccc(C(=O)NCC(c2ccco2)N2CCCCC2)cc1 (stereo not drawn) the results were IMPase Li cell -1%, HttQ103 aggreg -5%, NPSR antagonist 9% and HTT cytoprotect -25%.
CC1(C)Cc2c(sc3nc(-c4cccs4)n(N)c(=O)c23)CO1 was read as PNC assembly inh -3, IMPase Li cell 12%[38.3 µM], HttQ103 aggreg 10µM*, IMPase inh 17, NPSR antagonist -6%[46.1 µM] and HTT cytoprotect -96%.
